Here are results for nine compounds from PubChem BioAssay (NCI).

Some test systems named below: HCT-15 colon; HT29 colon; SNB-19 CNS; U251 CNS; PC-3 prostate; SK-MEL-5 melanoma; UACC-62 melanoma; LOX IMVI melanoma; SK-MEL-28 melanoma; SK-MEL-2 melanoma; EKVX NSCLC; SN12C renal; UO-31 renal; TK-10 renal; ACHN renal; CAKI-1 renal; A498 renal; CCRF-CEM leukemia; MOLT-4 leukemia; SNB-75 CNS.
What all share (assay): NCI-60 one-dose screen, 48 h (100 = growth as untreated, 0 = no growth, -100 = all killed)
Holding throughout (conditions): 10 µM unless noted

About 83,000 compounds went through this panel and 20% of them were active in at least one assay; those are over-represented in the sample as a whole.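 Step 1: grow cells in 96-well plates. Step 2: add test compound at a single concentration. Step 3: incubate 48 h. Step 4: record percent growth.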 A number with no mark means an inactive call. The source made the active and inactive calls. Rule for the calls: active = growth percent below 10; inactive = the rest.

With `CCNCc1ccc(O)c2ncccc12`, the growth in the assay on HCT-15 colon is 28%; in the assay on HT29 colon, 95.9%; with SNB-19 CNS, 24.2%; in the assay on U251 CNS, 17.7%; in the assay with PC-3 prostate, 23.4%; with SK-MEL-5 melanoma, 6.19% (active). Also, the growth with UACC-62 melanoma is 25%; with LOX IMVI melanoma it was 31%; in the assay on SK-MEL-28 melanoma, 65.6%; in the assay on SK-MEL-2 melanoma, 15.4%; with EKVX NSCLC, 25.1%; in the assay on SN12C renal, 34%. For the same compound, the growth in the assay with UO-31 renal is 18.1%; with TK-10 renal it was 5.97% (active); with ACHN renal, 22.7%; with CAKI-1 renal it was 35.3%; in the assay with A498 renal, 59.5%; in the assay on CCRF-CEM leukemia, 27.3%. In the assay with MOLT-4 leukemia, the growth was 29%.
In the case of `COC(=O)/C=C1/SC(=Nc2cccc(Cl)c2)N(CCc2c[nH]c3ccc(O)cc23)C1=O`, the growth was -11.6% (active) with HCT-15 colon; 49.2% with HT29 colon; 14.3% with SNB-19 CNS; 4.91% (active) with U251 CNS; 9.39% (active) with PC-3 prostate; 41.4% in the assay with SK-MEL-5 melanoma. The growth is 13.8% with UACC-62 melanoma; -39.2% (active) in the assay on LOX IMVI melanoma; 17.4% in the assay with SK-MEL-28 melanoma; -15.8% (active) with SK-MEL-2 melanoma; 45.7% in the assay with EKVX NSCLC; 10% in the assay on SN12C renal. Also, the growth in the assay with UO-31 renal was 17.7%; in the assay with TK-10 renal, 89.2%; in the assay on ACHN renal, 15.9%; in the assay with CAKI-1 renal, 37.4%; in the assay with A498 renal it was 79.9%; with CCRF-CEM leukemia, 0.545% (active). Besides, the growth in the assay with MOLT-4 leukemia is -8.3% (active).
With `Fc1ccc2c(c1)c(-c1nc(-c3c[nH]c4ncccc34)cs1)cn2CCCN1CCOCC1`, the growth is 24.5% with HCT-15 colon; 12.9% in the assay with HT29 colon; 62.7% in the assay on SNB-19 CNS; 30.4% with U251 CNS; 69.5% in the assay with UACC-62 melanoma; 33.1% in the assay with LOX IMVI melanoma. The growth is 75.4% in the assay with SK-MEL-28 melanoma; 60.5% in the assay with SK-MEL-2 melanoma; 55.9% in the assay with EKVX NSCLC; 73.9% in the assay with SN12C renal; 31.5% in the assay on UO-31 renal; 66.9% with TK-10 renal. Also, the growth was 42.2% in the assay with ACHN renal; 56.2% in the assay with CAKI-1 renal; 51% in the assay on A498 renal; 21.8% with CCRF-CEM leukemia; 24.8% in the assay on MOLT-4 leukemia.
Turning to `C[Se]C(=O)CC1=C2C=C(F)C=CC2/C(=C\c2ccc(S(C)=O)cc2)C1C` (stereo not given), the growth was 15% in the assay on HCT-15 colon; 13.8% in the assay with HT29 colon; -25.5% (active) in the assay with SNB-75 CNS; -22.7% (active) in the assay with SNB-19 CNS; -87.7% (active) in the assay with SK-MEL-5 melanoma; 30.9% in the assay with UACC-62 melanoma. Further, the growth in the assay on LOX IMVI melanoma is -68.4% (active); in the assay on SK-MEL-28 melanoma it was 4.39% (active); with SK-MEL-2 melanoma it was 17.3%; in the assay with EKVX NSCLC, -7.14% (active); with SN12C renal, -51.6% (active); in the assay on UO-31 renal, 18%. For the same compound, the growth with TK-10 renal is -19.2% (active); in the assay on ACHN renal, 11%; with CAKI-1 renal it was -20.9% (active); in the assay with A498 renal it was -64.8% (active); in the assay on CCRF-CEM leukemia it was 10.6%; in the assay on MOLT-4 leukemia it was 6.51% (active).
As for `O=C(CN1C(=O)/C(=C/c2ccco2)SC1=S)NCCc1c[nH]c2ccc(F)cc12`, the growth in the assay on HCT-15 colon was 101%; in the assay with HT29 colon, 112%; with SNB-19 CNS it was 102%; in the assay with U251 CNS it was 103%; in the assay with PC-3 prostate, 94%; with SK-MEL-5 melanoma it was 99.6%. Also, the growth in the assay on UACC-62 melanoma is 87.8%; with LOX IMVI melanoma, 96.9%; in the assay on SK-MEL-28 melanoma, 112%; with SK-MEL-2 melanoma, 119%; in the assay on EKVX NSCLC it was 98.3%; in the assay on SN12C renal, 97.6%. For the same compound, the growth with UO-31 renal was 70.8%; in the assay on TK-10 renal, 105%; in the assay on ACHN renal, 101%; with CAKI-1 renal, 81.8%; with A498 renal it was 94.5%; in the assay on CCRF-CEM leukemia it was 97.1%. The growth in the assay with MOLT-4 leukemia was 97.7%.
With `CCOC(=O)c1cn2ncnc(Oc3ccc(NC(=O)NC4CC4)c(F)c3)c2c1C`, the growth in the assay with HCT-15 colon is 60.4%; with HT29 colon, 110%; with SNB-19 CNS, 89.2%; in the assay on U251 CNS it was 82.5%; with SK-MEL-5 melanoma, 94.9%; in the assay with UACC-62 melanoma, 86.9%. Also, the growth in the assay on LOX IMVI melanoma was 87.7%; with SK-MEL-28 melanoma, 108%; in the assay with SK-MEL-2 melanoma it was 114%; in the assay on EKVX NSCLC, 96.3%; with SN12C renal it was 95.1%; in the assay with UO-31 renal it was 70.6%. For the same compound, the growth in the assay with TK-10 renal is 119%; in the assay on ACHN renal, 93.5%; in the assay with CAKI-1 renal it was 102%; with A498 renal, 54.2%; with CCRF-CEM leukemia, 90.9%; with MOLT-4 leukemia, 104%.
As to `Cn1cc(-c2nc(-c3c[nH]c4ccncc34)cs2)c2cc(Br)ccc21`, the growth is -85.4% (active) in the assay with HCT-15 colon; -97% (active) in the assay with SNB-75 CNS; -76% (active) in the assay with SNB-19 CNS; -84.1% (active) with U251 CNS; -86.4% (active) with PC-3 prostate; -47.9% (active) in the assay with SK-MEL-5 melanoma. Further, the growth was -86.7% (active) in the assay on UACC-62 melanoma; -90% (active) with LOX IMVI melanoma; -91.3% (active) in the assay on SK-MEL-28 melanoma; -57.7% (active) in the assay with SK-MEL-2 melanoma; -75.3% (active) in the assay on EKVX NSCLC; -74.4% (active) with SN12C renal. The growth in the assay on UO-31 renal is -91.2% (active); with TK-10 renal, -84% (active); in the assay on ACHN renal, -98.9% (active); with CAKI-1 renal, -77.2% (active); in the assay on A498 renal, -78% (active); in the assay on CCRF-CEM leukemia, -43.4% (active). The growth with MOLT-4 leukemia is -66.4% (active).
Take `NC(=O)c1c(NC(=O)c2ccc(Cl)cc2)sc2c1CCC(=O)C2`: the growth in the assay on HCT-15 colon is 63.5%; in the assay with SNB-75 CNS, 45.4%; with SNB-19 CNS, 71.1%; in the assay on U251 CNS it was 24%; in the assay with PC-3 prostate, 15.5%; with SK-MEL-5 melanoma, 99.1%. In addition, the growth with UACC-62 melanoma is 61.9%; in the assay with LOX IMVI melanoma it was 56.5%; in the assay with SK-MEL-28 melanoma, 99.2%; in the assay with SK-MEL-2 melanoma, 99.6%; in the assay on EKVX NSCLC it was 92.7%; with SN12C renal it was 71.8%. In addition, the growth in the assay on UO-31 renal is 40.7%; in the assay with TK-10 renal, 85.2%; in the assay with ACHN renal, 45.6%; with CAKI-1 renal, 18.6%; with A498 renal, 77%; in the assay on CCRF-CEM leukemia it was 7.15% (active). Besides, the growth in the assay on MOLT-4 leukemia is 46.3%.
On to `C#CCOc1cccc(-c2ncc3cc(NC(=O)CCl)ccc3n2)c1`, for which the growth is -29.6% (active) with HCT-15 colon; 24.4% in the assay with SNB-75 CNS; 2.89% (active) in the assay on SNB-19 CNS; -95.7% (active) with U251 CNS; 11.7% in the assay with PC-3 prostate; -6.06% (active) in the assay on UACC-62 melanoma. The growth with LOX IMVI melanoma was -50.4% (active); in the assay with SK-MEL-28 melanoma it was 53.9%; in the assay with SK-MEL-2 melanoma it was 22.7%; with EKVX NSCLC, -1.1% (active); with UO-31 renal it was 50.9%; with TK-10 renal, 78.9%. Moreover, the growth in the assay with ACHN renal is -87.2% (active); in the assay with CAKI-1 renal, -27.3% (active); in the assay with A498 renal, 88.1%; in the assay with CCRF-CEM leukemia, -16.8% (active); in the assay on MOLT-4 leukemia, 0.493% (active).
